TDP1 cell CPT – growth inhibition of DT40 Tdp1-/-;hTDP1 cells with camptothecin (screen for TDP1 inhibitors); chicken DT40 Tdp1-/-;hTDP1 cells + 20 nM CPT, ATP luminescence, 48 h; 420,000 compounds, 12% hits; Potency, µM (doses to about 46.2 µM), for inactives: top-dose activity change, negative = growth inhibition, actives largely listed as inhibitors; note: nearly all actives have a fitted effect of over 55% in size
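Chicken DT40 Tdp1-/- cells complemented with human TDP1, 400 cells/well, exposed to compounds plus 20 nM camptothecin for at least 48 h at 37 C; viability read as ATP content by CellTiter-Glo luminescence.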
HT1080 IDH1KD tx – toxicity to HT-1080 IDH1 knockdown cells (counter line). Potency, µM (series often up to 46.1 µM), for the others: top-dose activity, negative = toxicity, most hits filed as cytotoxic. 360,000 compounds, 2% hits. AID 686971. HT-1080 IDH1 knockdown viability, ATP luminescence, 48 h;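 note: 0% = DMSO wells and -100% = cell-free medium wells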
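In this qHTS, HT-1080 cells depleted of IDH1 are exposed for 48 h at 37 °C to compound titrations. Toxicity is scored from CellTiter-Glo luminescence, with DMSO as full viability and medium alone as none.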
KB-V1 cytotox – kills drug-selected multidrug resistant KB-V1 cells; Potency, µM (highest dose often 46.1 µM), hits mostly cytotoxic; KB-V1 MDR cells viability, CellTiter-Glo, 72 h; 400,000 compounds, 3.4% hits; note: nearly all actives have a fitted effect of over 60% in size
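Readout: CellTiter-Glo luminescence, 10 min after addition. Cells: KB-V1 MDR subline, 72 h at 37 degrees C with compound. Analysis: corrected, normalized data fitted to concentration-effect curves.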
DT40 TDP1 no CPT – qHTS for Inhibitors of human tyrosyl-DNA phosphodiesterase 1 (TDP1): qHTS in cells in absence of CPT. DT40 Tdp1-/- hTDP1 cells, no CPT, ATP luminescence, 48 h. Potency, µM (series often up to 46.2 µM), without a hit: at the highest dose activity change, negative = growth inhibition, usual class: inhibitors. 420,000 compounds, 15% hits. AID 686978, 2013; note: nearly all actives have a fitted effect of over 55% in size
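Readout: luminescence from CellTiter-Glo after 30 min in the dark at RT. Cells: DT40 Tdp1-/- with stable hTDP1, 400/well. Exposure: compounds alone, ≥48 hr, 37 °C.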
KB-3-1 cytotox – KB-3-1 parental cell cytotoxicity; KB-3-1 viability, CellTiter-Glo ATP luminescence, 72 h; Potency, µM (titrated, usually from 46.1 µM), most hits filed as cytotoxic; 400,000 compounds, 1.4% hits; note: nearly all actives have a fitted effect of over 60% in size
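KB-3-1 parental drug-naive adenocarcinoma cells in DMEM/10% FBS, incubated 72 h at 37 C with pin-transferred compounds across a concentration series. Viability by CellTiter-Glo luminescence; concentration-response curves fitted after normalization.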
HT1080-NT tox – kills 2HG-producing HT-1080-NT fibrosarcoma cells; HT-1080-NT fibrosarcoma viability, CellTiter-Glo ATP luminescence, 48 h; Potency, µM (highest dose often 46.1 µM), inactives show at the highest dose activity, negative = less viability, usual class: cytotoxic; 360,000 compounds, 1.6% hits; AID 686970;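 note: NT is the 2HG producing partner of a matched IDH1 knockdown line; 0% = DMSO-treated cells and -100% = media-only wells without cells; nearly all actives have a fitted effect of over 55% in size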
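Read-out is CellTiter-Glo luminescence after 10 minutes at room temperature, following 48 hours' compound treatment of HT-1080-NT cells (750 cells/well, RPMI, 5% FBS, 37 degrees C).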
The depositor's hits bear a star; i = inactive; ? = inconclusive; . = no result given; ! = not active in a repeat; [ ] = dose if it differs, or a comment. Sampled rows, rich in hits. Any-hit rate of the full collection: about 19%. Calls come from the whole dose curve; as a rule, active = well fitted curve in the direction sought with a large enough effect; inconclusive = small, poorly fitted or top-dose-only effect, or another doubt; inactive = no such curve, though single readings can be large; an effect the other way counts as inactive or inconclusive. Unless noted, % is set by controls: 0 for no effect and ±100 for the full control effect; potency is the fitted concentration of half-maximal effect.

SMILES	TDP1 cell CPT	HT1080 IDH1KD tx	KB-V1 cytotox	DT40 TDP1 no CPT	KB-3-1 cytotox	HT1080-NT tox
CCC(C)[C@H]1CNC(=O)C(=O)N1CCCCC1CCCCC1 (stereo partly specified)	-24.2%	-2.5%	i	-27.5%	i	2.1%
COc1ccc(-c2noc(C3CCCN(S(=O)(=O)c4ccc(C)c(Cl)c4)C3)n2)cc1OC (stereo unspecified)	?	25.5%	3.66µM*	20.6µM*	i	9.1%
Cn1c(Cn2nnc3ccccc32)nnc1SCC(=O)N1c2ccccc2CCc2ccccc21	23.1µM*	1.8%	?	?	i	1.4%
COC(=O)[C@@H]1C2CC3c4[nH]c5cc(OC)ccc5c4CCN3CC2C[C@H](OC(=O)c2cc(OC)c(OC)c(OC)c2)C1OC (stereo partly specified)	23.1µM*	.	.	?	.	.
O=C1CSC(=Nc2cccc(C(=O)O)c2)N1	21.3%	14.1%	i	-2.5%	i	4.8%
CCNC(=S)NNC(=O)c1cc(-c2cc(C)ccc2C)nc2ccccc12	14.6µM*	-10.0%	i	14.6µM*	i	-3.0%
Cc1ccc(S(=O)(=O)NCc2ccccc2Br)cc1	?	-3.9%	?	?	i	-7.9%
Cc1ccc(S(=O)(=O)N2CCCc3cc(NC(=O)c4c(F)cccc4F)ccc32)cc1	?	-7.0%	i	?	i	-0.9%
S=c1nc[nH]c2nc[nH]c12	?	1.84µM*	1.16µM*	18.8µM*!	0.82µM*	2.31µM*
O=C(CN1CCN(Cc2cccc(C(F)(F)F)c2)CC1)NCC(=O)Nc1ccc(F)c(F)c1F	?	-6.2%	23.1µM*	?	i	-1.0%
O=C(c1ccc([N+](=O)[O-])s1)N1CCN(c2cccc(Cl)c2)CC1	20.6µM*	6.1%	16.4µM*	20.6µM*	?	3.9%
CCOc1cc(/C=N/NC(=O)c2cc3c(ccc4ccccc43)o2)ccc1O	23.1µM*	?	i	?	i	-8.2%
O=C(CC1SC(N2CCCC2)=NC1=O)Nc1ccc(C(=O)N2CCN(c3cccc(Cl)c3)CC2)cc1 (stereo unspecified)	14.6µM*	-12.5%	i	?	i	0.5%
CCCCC(=O)N(C)c1c(C)nc2ccc(C(=O)N3CCN(S(=O)(=O)CC)CC3)cn12	10.7%	?	i	-0.5%	i	10.8%
CCCCCCCCCCCCCC(=O)N[C@@H](C)[C@H](O)c1ccccc1	0.1%[4.12 µM]	.	.	-23.2%[4.12 µM]	.	.
COc1ccc(C(=O)N2CCOC2CNC(=O)C(=O)NCc2ccc(Cl)cc2)cc1 (stereo unspecified)	4.9%	-10.4%	23.1µM*	?	i	-6.0%
Cc1cc(S(=O)(=O)N2CCCC2)ccc1OCC(=O)NC1CCCC1	0.7%	-7.0%	i	-21.9%	i	6.4%
COc1ccc(OCC(=O)N/N=C\c2ccco2)cc1	-9.8%	13.0%	i	-12.8%	i	9.2%
Cc1ccc(CNC(=O)C(C)n2nc(C)c3sc4ccccc4c3c2=O)cc1 (stereo unspecified)	?	.	i	?	i	.
COc1cc(OC)cc(C(=O)Nc2nc(-c3nnn(-c4ccc(F)c(Cl)c4)c3C)ns2)c1	?	.	i	?	i	.
Cc1ccc(CNC(=O)CSc2n[nH]c(-c3ccc(F)cc3)n2)cc1	?	.	.	16.4µM*	.	.
CC(C)N(C)S(=O)(=O)c1ccc(NC(=O)CSC(=S)N2CCCC2)cc1	-10.8%	-9.6%	i	-7.0%	i	-3.1%
Cc1ccc(CNc2nc3c(S(=O)(=O)c4ccccc4)nnn3c3ccsc23)cc1	-27.7%	.	?	-13.7%	i	.
O=C(COC(=O)CSc1ccc([N+](=O)[O-])cc1)NCCCc1ccccc1	14.6µM*	-6.7%	i	?	i	-5.8%
CC(=O)Nc1ccc(N/C(N)=N/c2nc(C)cc(C)n2)cc1	?	-18.7%	i	?	i	-10.2%
SMILES	TDP1 cell CPT	HT1080 IDH1KD tx	KB-V1 cytotox	DT40 TDP1 no CPT	KB-3-1 cytotox	HT1080-NT tox
CCOC(=O)C1CCN(c2nc3ccccc3nc2C(C#N)C(=O)OC(C)COC)CC1 (stereo unspecified)	20.6µM*	-1.6%	i	18.4µM*	i	-4.1%
CCOC(=O)N1CCN(c2ncnc3c2[nH]c2ccc(F)cc23)CC1	6.51µM*	?	?	2.06µM*	?	-0.9%
Nc1ccc(-c2cnc(N)c(C(=O)c3cccnc3)n2)cn1	1.84µM*	-3.3%	i	3.66µM*	?	-8.4%
COc1cc(C#Cc2c(-c3cncn3C)n(C)c3ccc(-c4cnc(OC)nc4)cc23)cc(OC)c1	16.4µM*	?	?	?	?	?
CCCCc1ccc(NC(=O)CSC2=C(C#N)C(c3ccco3)C3=C(CCCC3=O)N2)cc1 (stereo unspecified)	?	?	i	?	?	?
COc1ccc(CNc2nc(-c3ccc(OC)c(OC)c3)cc(C(F)(F)F)n2)cc1	?	.	?	?	i	.
COc1ccc(OC)c(CNC(=O)CCS(=O)(=O)c2ccc3c(c2)oc(=O)n3C)c1	0.4%	10.1%	i	15.5%	i	7.2%
CN(Cc1ccc(C(C)(C)C)cc1)C(=O)C1CSC2(C)CCC(=O)N12 (stereo unspecified)	16.4µM*	-1.7%	i	?	i	-15.8%
CCOc1ccc(S(=O)(=O)N2CCCC(C(=O)NCc3ccccn3)C2)cc1Cl (stereo unspecified)	?	-16.6%	?	16.4µM*	i	-1.1%

Assay outcomes deposited in PubChem by National Center for Advancing Translational Sciences (NCATS).
